Source: PubChem BioAssay (NCATS)
Results filed as inconclusive are left out. The source made the active and inactive calls. The call rests on the fitted dose curve; in most records, active means well fitted curve in the direction sought with a large enough effect; inconclusive means small, poorly fitted or top-dose-only effect, or another doubt; inactive means no such curve, though single readings can be large; an effect the other way counts as inactive or inconclusive.

Assays:
[1] = target: Glutathione peroxidase 1 (Homo sapiens) (UniProt P07203); assay: Primary qHTS Assay for Inhibitors of Recombinant Selenoprotein Glutathione Peroxidase 1 (GPX1) (AID 1845191); further: nearly all actives have a fitted effect of over 65% in size
Summary of the method: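 Recombinant GPX1 (10 nM final) was preincubated with compound for 30 min at room temperature, then reacted with 1 mM GSH, 0.5 mM CHP, 0.5 mM NADPH and 100 nM glutathione reductase; NADPH fluorescence (340/450 nm) was read at 0 and 15 min.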

[2] = target: Phospholipid hydroperoxide glutathione peroxidase GPX4 (Homo sapiens) (UniProt P36969); assay: Primary qHTS Assay for Inhibitors of Recombinant Selenoprotein Glutathione Peroxidase 4 (GPX4) (AID 1845192); further: nearly all actives have a fitted effect of over 65% in size
Summary of the method: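 GR-coupled readout: 100 nM GR, 1 mM GSH, 0.5 mM NADPH; NADPH fluorescence (ex 340/em 450 nm) read at t=0 and after 15 min RT. GPX4 200 nM, preincubated 30 min with compound; substrate 0.5 mM CHP.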

[3] = target: Luciferin 4-monooxygenase (Photinus pyralis) (UniProt P08659); assay: Primary firefly luciferase (FLuc) qHTS assay for identification of artifact compounds. (AID 1845220); further: nearly all actives have a fitted effect of over 60% in size; further: potency means the concentration at half of the fitted maximal effect
Summary of the method: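 In this counter-screen for luciferase artifacts, test compounds met substrate (10 uM each luciferin and ATP) before 10 nM enzyme started the reaction. Light output was measured 5 min later.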

[4] = test system: Nanoluciferase (engineered Oplophorus gracilirostris luciferase); assay: Primary Nanoluciferase (NLuc) qHTS assay for identification of artifact compounds. (AID 1845222);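 further: NLuc secreted into diluted conditioned medium of S16 cells; series mostly up to about 54 µM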
Summary of the method: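 Using secreted nanoluciferase in S16 culture medium (0.22 um filtered, 1:55 dilution), compounds were preincubated 15 min at RT. Signal was generated with Nano-Glo reagent (1:100) over 5 min.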

[5] = Primary redox qHTS assay for identification of artifact compounds. (AID 1845223)
Summary of the method: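 Amplex Red (25 uM) and HRP (250 mU/mL) in HBSS, with compounds for 15 min, then 250 uM DTT for 30 min, room temperature, dark. Fluorescence 525/598 nm read; normalized to DMSO and 10 uM DA3003; Hill fit.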

Measured: Potency

Sequence of Glutathione peroxidase 1 (Homo sapiens) (P07203 whole entry, looked up): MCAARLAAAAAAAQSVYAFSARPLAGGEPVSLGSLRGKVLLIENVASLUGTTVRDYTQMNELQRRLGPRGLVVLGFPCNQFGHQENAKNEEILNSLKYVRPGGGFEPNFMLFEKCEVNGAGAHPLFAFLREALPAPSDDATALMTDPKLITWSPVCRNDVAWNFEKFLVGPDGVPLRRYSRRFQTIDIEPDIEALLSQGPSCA
Sequence of Phospholipid hydroperoxide glutathione peroxidase GPX4 (Homo sapiens) (P36969 whole entry, looked up): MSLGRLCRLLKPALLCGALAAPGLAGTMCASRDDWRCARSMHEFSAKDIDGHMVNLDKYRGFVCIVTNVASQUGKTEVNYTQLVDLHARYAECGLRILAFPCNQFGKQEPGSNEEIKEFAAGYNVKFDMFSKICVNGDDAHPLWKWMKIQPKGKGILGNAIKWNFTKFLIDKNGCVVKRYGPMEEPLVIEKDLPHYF

CN(C)CCN(Cc1ccccc1)C(=O)c1cc(-c2ccc(F)cc2)n2nc(C(C)(C)C)cc2n1
inactive: [1] | [2] | [3] | [4] | [5]

CC[C@H](C)/C=C(C)/C=C/C1=CC2=C(Cl)C(=O)[C@](C)(O)[C@H](OC(C)=O)[C@H]2CO1
inactive: [1] | [2] | [3] | [4] | [5]

C/C1=C\CCC2=CC(OC2=O)C(C)(C)/C=C/C1=O (stereo not drawn)
inactive: [1] | [2] | [3] | [4] | [5]

CC1(CO)CC2C(O)C3=C(CC(C)(O)C2C1)C(=O)OC3 (stereo not drawn)
inactive: [1] | [2] | [3] | [4] | [5]

COc1c(F)cccc1C(=O)N1C[C@@H](C)CC[C@H]1CNc1ccc(Br)cn1
inactive: [1] | [2] | [3] | [5]

Clc1ncoc1-c1c[nH]c2ccccc12
inactive: [1] | [2] | [3] | [4] | [5]

CC(=O)O[C@]1(C(C)=O)CC[C@H]2[C@@H]3CCC4=CC(=O)CCC4=C3[C@@H](c3ccc(N(C)C)cc3)C[C@@]21C
inactive: [1] | [2] | [3] | [4] | [5]

CCN1CCN(Cc2ccc(NC(=O)c3ccc(C)c(Oc4ncnc5[nH]c(C)cc45)c3)cc2C(F)(F)F)CC1
inactive: [1] | [2] | [3] | [4] | [5]

CC[C@@H](C)[C@@H]1OC2(C=C[C@H]1C)C[C@@H]1C[C@H](C/C=C(\C)[C@H](O[C@H]3C[C@H](OC)[C@H](O[C@H]4C[C@H](OC)[C@H](NC(C)=O)[C@H](C)O4)[C@H](C)O3)[C@H](C)/C=C/C=C3\CO[C@H]4[C@H](O)C(C)=C[C@@H](C(=O)O1)[C@@]34O)O2 (stereo partly drawn)
inactive: [1] | [2] | [3] | [4] | [5]

CC(C)(O)/C=C/C(=O)[C@](C)(O)[C@H]1[C@H](O)C[C@@]2(C)[C@@H]3CC=C4[C@@H](C[C@H](O[C@@H]5O[C@H](CO)[C@@H](O)[C@H](O)[C@H]5O)C(=O)C4(C)C)[C@]3(C)C(=O)C[C@]12C
inactive: [1] | [2] | [3] | [4] | [5]

CN(C)CCOC(C)(c1ccccc1)c1ccc(Cl)cc1 (stereo not drawn)
inactive: [1] | [2] | [3] | [4] | [5]

C=C1C(=O)OC2CC(C)C(CCC(C)O)=CCC12 (stereo not drawn)
active: [3] 6.75 µM
inactive: [1] | [2] | [4] | [5]

C=CC(=O)N1CCN(C(=O)CNc2cc(-c3ccccc3Cl)c(Cl)cc2OC)CC1
inactive: [1] | [2] | [3] | [4] | [5]

C=C1C(=O)O[C@@H]2/C=C(\CO)CC/C=C(/C=O)C[C@@H](O)[C@@H]12
inactive: [1] | [2] | [3] | [4] | [5]

C=C1C(=O)O[C@@H]2C[C@]3(C)[C@@H](CCC(C)O)[C@@H]3C[C@H]12 (stereo partly drawn)
inactive: [1] | [2] | [3] | [4] | [5]

CC1(C)SCCN(S(=O)(=O)c2ccc(Oc3ccncc3)cc2)[C@H]1C(=O)NO
inactive: [1] | [2] | [3] | [4] | [5]

O=[N+]([O-])c1ccc(Oc2ccc3c(c2)CCC(c2ccccc2)O3)nc1 (stereo not drawn)
inactive: [1] | [2] | [3] | [4] | [5]

O=C(NCCN1CCN(c2cccc3ccc(O)cc23)CC1)c1ccc(F)cc1
inactive: [1] | [2] | [3] | [4] | [5]

COC(C)(C)CCn1nc(Nc2c(C)cccc2C)c2cnc(Nc3ccc(OCCN4CCCC4)c(F)c3)nc21
inactive: [1] | [2] | [3] | [4] | [5]

CCN(c1cc(-c2ccc(CN3CCOCC3)cc2)cc(C(=O)NCc2c(C)cc(C)[nH]c2=O)c1C)C1CCOCC1
inactive: [1] | [2] | [3] | [5]

COc1cc(CCO)ccc1O[C@@H]1O[C@H](CO)[C@@H](O)[C@H](O)[C@H]1O
inactive: [1] | [2] | [3] | [4] | [5]

Cn1c(CO)c(-c2ccccc2)c2cc([N+](=O)[O-])ccc21
inactive: [1] | [2] | [3] | [4] | [5]

O=C1NC(=O)C(c2cnc3ccccn23)=C1c1cn2c3c(cc(F)cc13)CN(C(=O)N1CCCCC1)CC2
inactive: [1] | [2] | [3] | [4] | [5]

N#CC(CCCN1CCN(/N=C/c2cccnc2)CC1)(c1ccccc1)c1ccccc1
inactive: [1] | [2] | [3] | [4] | [5]

C[C@@H]1O[C@@H](O[C@H]2[C@@H]3C=CO[C@@H](O[C@@H]4O[C@H](CO)[C@@H](O)[C@H](O)[C@H]4O)[C@@H]3[C@@]3(CO)O[C@@H]23)[C@H](O)[C@H](OC(=O)/C=C/c2ccccc2)[C@H]1O
inactive: [1] | [2] | [3] | [4] | [5]

COc1ccc2c(c1)C(C(=O)N(Cc1ccc(N(C)C)cc1)c1ccc(C(C)C)cc1)CCC2 (stereo not drawn)
inactive: [1] | [2] | [3] | [4] | [5]

COC1C(OC(=O)/C=C/C=C/C=C/C=C/C(=O)O)CCC2(CO2)C1C1(C)OC1CC=C(C)C (stereo not drawn)
inactive: [1] | [2] | [3] | [4] | [5]

CN(C)[C@@H]1CCc2[nH]c3ccc(NC(=O)c4ccc(F)cc4)cc3c2C1
inactive: [1] | [2] | [3] | [4] | [5]

O=C(NO)c1cnc(N2CCN(S(=O)(=O)c3ccc4ccccc4c3)CC2)nc1
inactive: [1] | [2] | [3] | [4] | [5]

CCn1c(=O)c(-c2ccc(-c3cncs3)cc2Cl)cc2cnc(Nc3ccc(N4CCN(C)CC4)cc3)nc21
inactive: [1] | [2] | [3] | [4] | [5]

C=C(C(=O)OC[C@H]1O[C@@H](OC(=O)/C=C/c2ccccc2)[C@H](O)[C@@H](O)[C@@H]1O)C(O)CO (stereo partly drawn)
inactive: [1] | [2] | [3] | [4] | [5]

Cc1[nH]c(/C=C2\C(=O)Nc3ccc(F)cc32)c(C)c1C(=O)NCCN1CCCC1
inactive: [1] | [2] | [3] | [4] | [5]

C=CC(=O)Nc1ccc(CN2C(=O)N(c3cc(OC)cc(OC)c3)Cc3cnc(Nc4ccc(N5CCN(C)CC5)cc4)nc32)cc1
inactive: [1] | [2] | [3] | [4] | [5]

COc1cccc(NCCC2(c3ccccc3)CC(C)(C)OC(C)(C)C2)c1
inactive: [1] | [2] | [3] | [4] | [5]
